# From PubChem
# PKM2 act: PKM2 (human) enzyme activation; purified PKM2, Kinase-Glo ATP luminescence, activation; response scale: 0% is enzyme alone, no compound; P14618; actives 0.34% (n = 260,000); AID 1631; Potency, µM (highest dose often 57.5 µM), inactives show at the highest dose activation, actives largely listed as activators; active means well fitted activation curve with a large enough effect; inconclusive means small, poorly fitted or top-dose-only effect; inactive means no such curve, though single readings can be large or run the other way; further: potency means the concentration at half of the fitted maximal effect; nearly all actives have a fitted effect of over 55% in size
# Target sequence (P14618 whole entry, looked up): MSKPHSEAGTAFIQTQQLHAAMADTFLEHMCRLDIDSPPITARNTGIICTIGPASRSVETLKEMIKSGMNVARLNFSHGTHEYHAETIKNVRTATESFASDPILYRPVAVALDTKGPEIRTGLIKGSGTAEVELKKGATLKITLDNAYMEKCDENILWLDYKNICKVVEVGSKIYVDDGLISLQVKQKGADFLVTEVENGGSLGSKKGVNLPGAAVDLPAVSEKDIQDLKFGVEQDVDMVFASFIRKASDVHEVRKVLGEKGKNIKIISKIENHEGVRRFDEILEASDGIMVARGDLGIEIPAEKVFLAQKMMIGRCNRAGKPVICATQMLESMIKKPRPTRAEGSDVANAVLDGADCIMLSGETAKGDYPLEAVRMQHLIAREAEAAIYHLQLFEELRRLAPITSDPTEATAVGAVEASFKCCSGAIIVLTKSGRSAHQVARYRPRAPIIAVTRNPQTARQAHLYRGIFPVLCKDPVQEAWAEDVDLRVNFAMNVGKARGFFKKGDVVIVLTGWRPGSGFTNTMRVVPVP
#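 Purified hPK-M2 (>95% pure) converted ADP (0.1 mM final) to ATP with 0.5 mM PEP in 50 mM imidazole pH7.2, KCl, MgCl2, Tween 20, BSA; 1 h at room temperature. ATP detected by Kinase-Glo luminescence.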
# CtBP-E1A inh: CtBP/E1A binding inhibition; actives 0.49% (n = 340,000); activity change, % (no concentration beside the values); AlphaScreen GST-E1A/His-CtBP binding, 1536-well; hits give low values
#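 AlphaScreen with 125 nM GST-E1A and 125 nM His-CtBP (5X stocks) in Tris pH 8.0, 300 mM NaCl, BSA, Tween 20, TCEP. Compounds preincubated 2 h at 37 deg C, then glutathione donor/nickel acceptor beads added for 1 h at 37 deg C in dark.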
# Six1-Eya2 inh: blocks human Six1 binding to Eya2 | AlphaScreen GST-Six1/His-Eya2 binding, biochemical; hits give low values | actives 0.56% (n = 360,000) | AID 651725 | Q15475+O00167 | activity change, % (no concentration beside the values)
#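 AlphaScreen with GST-Six1 and His-Eya2 (5X mix: 250 nM and 500 nM), glutathione donor and nickel acceptor beads; buffer 50 mM Tris pH 8.0, 300 mM NaCl, 1 mM TCEP; 1 h at 37 C in the dark.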
# MBNL1-CUG inh: blocks human MBNL1 binding to CUG repeat RNA | Q9NR56 | TR-FRET MBNL1-His/biotin-(CUG)12 binding, 665/545 ratio | Potency, µM (doses to about 57.5 µM), without a hit: at the top dose activity change, negative = inhibition, most hits filed as inhibitors | AID 2675 | actives 0.036% (n = 280,000); active means well fitted inhibition curve with a large enough effect in the signal ratio, with a control signal flat, not every such curve was filed as active; inconclusive means small, poorly fitted or top-dose-only effect, or effect the other way, or a change in a side signal; inactive means no such curve, though single readings can be large or run the other way; the % refers to the signal ratio; further: potency means the concentration at half of the fitted maximal effect
#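 TR-FRET between His-tagged MBNL1 and biotin-(CUG)12 RNA, detected with Tb anti-His antibody (0.055 ng/ul) and streptavidin-XL665 (5 nM), 60 min at room temperature. Compounds titrated 92 nM to 58 uM; 665/545 nm ratio normalized to buffer and complex controls.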
# * hit, by the source's call; ? = inconclusive; . = not tested or not shown; [ ] = remark or other dose. Sampled rows, rich in hits. Any-hit rate of the full collection: about 0.93%. Unless noted, no stated cut-off is given here; in the data, active means activity change below about -65%; inconclusive means mostly about -30% to -63%; inactive means weaker than that. On the % scale 0 is the no-effect control and ±100 the full control effect.
SMILES,PKM2 act,CtBP-E1A inh,Six1-Eya2 inh,MBNL1-CUG inh
c1cncc(-c2nn3c(Cn4cnc5ccccc54)nnc3s2)c1,?,10.9,1.8,-29.2%
CC(=NNC(=O)c1ccncc1)c1ccccc1O,.,-75.0*,-70.6*,.
CC(C)c1ccc(CNc2ccc(N3CCOCC3)cc2)cc1,4.4%,-67.1*,-71.8*,1.5%
O=S(=O)(O)c1ccc(O)c2cc(Nc3ccccc3)ccc12,.,-29.1,-72.9*,.
CCN1CCCC1Cn1c(-c2ccccc2)nc2c(NCCOC)nc(C)nc21 (configuration not stated),-6.8%,.,.,.
CC(=NNc1nc2ccccc2s1)c1ncccn1,.,0.0,-92.4*,.
CCCCc1nc2c(c3c1C[C@H](C)OC3)CN(S(=O)(=O)c1ccc(C)cc1)CC2,-7.7%[11.5 µM],.,.,.
CCOc1ccc(S(=O)(=O)NC(Cc2cnc[nH]2)C(=O)O)cc1 (configuration not stated),.,0.0,-11.5,0.6%
C[C@@H]1CCCCO[C@H](CN(C)C(=O)Cc2ccccc2)[C@@H](C)CN([C@H](C)CO)C(=O)c2cc(N(C)C)ccc2O1,.,2.8,-1.0,.
CCc1c2c(nc3cccc(OC)c13)OC(CC)C2 (configuration not stated),1.7%,.,.,.
O=C(COc1c(Br)cc(Br)c2cccnc12)N1CCCCC1,.,-6.9,-11.8,26.2%
CC(C)CC1C(=O)N(Cc2cn(CCC3OCCCO3)nn2)CCS(=O)(=O)N1Cc1ccc(-c2ccncc2)cc1 (configuration not stated),.,20.0,-15.6,.
CCCCCCCC1=Cc2ccc(F)cc2C(C(C(C)=O)C(=O)OC)N1C(=O)OC (configuration not stated),-7.5%[11.5 µM],.,.,.
COc1ccccc1NC(=O)CSc1n[nH]c(-c2ccccn2)n1,.,-89.6*,-95.1*,1.7%
CC(=O)Nc1ccc(S(=O)(=O)N2CCN=C2SCc2cccnc2)cc1,15.8µM*,.,1.4,-5.3%
O=C(O)c1c(Sc2ccccc2)c2cc(Cl)ccc2n1Cc1ccc(Cl)cc1,-0.7%,.,.,.
Cc1ccc(CN2CCN(/N=C/C=C/c3ccccc3[N+](=O)[O-])CC2)cc1,-0.8%,-75.8*,?,?
CCc1nc2c(OCc3ccc(C(F)(F)F)cc3)cccn2c1N(C)C(=O)C1CC1,.,0.2,-2.6,.
Nc1cc(C(=O)O)c(N)c2c1C(=O)c1ccccc1C2=O,-67.6%,-91.7*,-80.3*,?
Cc1ccc(-c2nn(-c3ccccc3)cc2CN(Cc2ccccc2)C(=O)c2ccco2)o1,25.1µM*,-17.2,?,11.8%
O=Cc1ccc(OC(=O)/C=C/c2ccccc2)cc1,.,-94.4*,?,4.3%
Cc1cc(C(=O)N/N=C/c2cc(Cl)cc([N+](=O)[O-])c2O)n[nH]1,-7.7%,-80.9*,?,?
Cn1cnnc1SCC(=O)N1N=C2/C(=C/c3ccco3)CCCC2C1c1ccco1 (configuration not stated),28.2µM*,-4.1,-6.2,7.2%
Cc1cc(C)nc(Nc2nc3ccccc3o2)n1,-0.1%,-1.7,5.3,-16.1%
CCCCC[C@@H](C)N1C[C@@H](COCc2ccccc2)Oc2cc(N3CCC[C@@H]3COC)ccc2S1(=O)=O,.,2.2,-12.8,.
SMILES,PKM2 act,CtBP-E1A inh,Six1-Eya2 inh,MBNL1-CUG inh
Cc1cc([N+](=O)[O-])cc(/C=N/n2c(C)nc3ccccc3c2=O)c1O,-4.9%,-85.9*,?,12.5%
C/C(=N\NC(=O)c1cc(C)nc2ccccc12)c1ccccn1,.,-92.1*,-89.3*,.
O=C(Cn1c(=O)c2sccc2n(Cc2cccc([N+](=O)[O-])c2)c1=O)NCCc1ccccc1,-0.4%,0.0,-21.0,23.5%
COc1ccc(C2=NOC(C(=O)Nc3cc(C)on3)C2)cc1OC (configuration not stated),3.55µM*,.,-3.8,6.8%
O=C(CNC(=O)c1ccccc1O)N/N=C/c1cc(Br)ccc1OC(=O)/C=C/c1ccco1,11.1%,-95.4*,-85.0*,14.5%
Cc1ccc(F)c(C(=O)N2CCCC(C)(C(=O)NS(=O)(=O)C3CC3)C2)c1F (configuration not stated),.,7.7,7.5,.
COc1cccc(/C=N/NC(=O)c2c(C)nc3ccc(Cl)cn23)c1O,.,-94.0*,-78.0*,14.0%
CCOc1ccc(C(NC(=O)CC)c2c(O)ccc3ccccc23)cc1 (configuration not stated),0.0%,.,11.6,-1.1%
CCCC(=O)NC(c1ccco1)c1cc([N+](=O)[O-])c2cccnc2c1O (configuration not stated),-13.9%,.,-91.6*,2.5%
Cc1ccc(-c2csc3nc[nH]c(=O)c23)cc1C,0.0%,1.7,4.4,0.1%
Nc1nc2ccc(O)cc2s1,3.0%,-3.1,5.1,-2.2%
CC1=C(C(=O)N(C(C)C)C(C)C)CC(CC(=O)NCCCCc2ccccc2)C(=O)N1Cc1ccc(C(C)(C)C)cc1 (configuration not stated),.,-26.2,2.4,.
CN(C)c1ccc(NC(=O)CC(NCc2ccccn2)C(=O)O)cc1 (configuration not stated),-0.8%,7.5,-91.9*,23.4%
COc1ccc(/C=C2\C(=O)N(c3c(Cl)cc(Cl)cc3Cl)N=C2NC(=O)c2cccc([N+](=O)[O-])c2)cc1,12.6%,-1.8,-78.9*,.
Cc1cc(C(=O)COC(=O)/C=C/c2cccc(Br)c2)c(C)n1C,.,-65.9*,?,.
CN(Cc1ccccc1)Cc1cc(=O)oc2ccc3ccccc3c12,.,25.0,10.7,.
CC1(Cc2ccccc2OC(F)(F)F)C(=O)Nc2c(Cl)ccc(Cl)c21 (configuration not stated),.,2.8,-0.2,.
COc1ccc(C(=O)Nc2ccc(-c3cn4ccsc4n3)cc2)cc1S(=O)(=O)N1CCOCC1,7.5%,-73.0*,-76.6*,-4.2%
COc1cccc(/C=N/NC(=O)c2ccc(=O)[nH]n2)c1O,-10.1%,.,-79.0*,.
C[C@H](CO)N1C[C@H](C)[C@@H](CN(C)C(=O)Nc2ccccc2)Oc2ccc(NC(=O)Nc3ccc4c(c3)OCO4)cc2C1=O,.,-65.0*,?,.
CC1(C(=O)Nc2cnc3ccccc3c2)CCN1Cc1ccc(-c2ccccc2)o1 (configuration not stated),.,-17.9,-6.2,.
CCOc1ccc(C(CN2CCOCC2)C(C)=O)cc1OC (configuration not stated),.,1.5,7.5,.
O=C(COc1cccc(F)c1)Nc1nc(-c2ccccn2)cs1,.,?,-77.0*,.
CCCCc1cc2c(cn1)=C(OC(=O)c1ccc(Cl)nc1)C(C)(OC(=O)CC)C(=O)C=2 (configuration not stated),-1.0%[11.5 µM],.,.,.
